# The panel holds about 83,000 compounds, 20% with a hit somewhere; the sample as a whole holds those more often.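 Assay: single dose, 48 h. Readout: percent growth (0 = no net growth; negative = cell death). Active: <10.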 Unmarked numbers belong to inactive results. Calls of active or inactive are those of the source.
# Assays:
# Experiment in all cases: NCI-60 one-dose screen, 48 h (100 = growth as untreated, 0 = no growth, -100 = all killed)
# [1] = system: HCT-15 colon; conditions: 10 µM
# [2] = system: HT29 colon; conditions: 10 µM
# [3] = system: SNB-75 CNS; conditions: 10 µM
# [4] = system: SNB-19 CNS; conditions: 10 µM
# [5] = system: U251 CNS; conditions: 10 µM
# [6] = system: PC-3 prostate; conditions: 10 µM
# [7] = system: SK-MEL-5 melanoma; conditions: 10 µM
# [8] = system: UACC-62 melanoma; conditions: 10 µM unless noted
# [9] = system: LOX IMVI melanoma; conditions: 10 µM
# [10] = system: SK-MEL-28 melanoma; conditions: 10 µM
Structure (SMILES),growth [1],growth [2],growth [3],growth [4],growth [5],growth [6],growth [7],growth [8],growth [9],growth [10]
CC1(C)N=C(N)N=C(N)N1c1ccc(Cl)cc1,73.6%,29.8%,75.8%,58%,31.5%,33.1%,31.7%,41.4%,24.6%,90.4%
Nc1nc(OCc2ccccc2)c2[nH]cnc2n1,63.7%,105%,8.69% (active),104%,100%,84.4%,94%,86.1%,83.1%,–
O=C(CCl)Nc1ccc2c(c1)C(=O)c1ccc(NC(=O)CCl)cc1C2=O,-86.6% (active),-59.8% (active),-55.4% (active),-45.3% (active),-89.3% (active),-22.1% (active),-88% (active),-73.1% (active),-89.6% (active),-40.6% (active)
Cc1ccccc1C1N=C2Oc3ccccc3C=C2C(=O)N1 (stereo not drawn),36.8%,49.7%,21%,61.3%,63.8%,16.3%,30.7%,35.1%,57.3%,41.5%
CC(=O)NCc1cc(C)c(C)cc1C,105%,97.2%,87.9%,109%,97.9%,93.5%,104%,109%,98.6%,103%
c1cc2cccc3c4cccc5cccc(c(c1)c23)c54,99.9%,110%,88.5%,99.5%,120%,93.5%,102%,93.2%,97.7%,107%
O/N=C/c1ccc(O)cc1O,89.9%,102%,89.3%,96.6%,90.6%,86.4%,104%,96.5%,105%,107%
CCO/C=C1\SC(=S)N(c2cccc(C)c2)C1=O,101%,102%,80.6%,111%,98.6%,92.5%,102%,105%,104%,104%
CC1(C(=O)O)NC(C(=O)O)Cc2c1[nH]c1ccccc21 (stereo not drawn),110%,109%,88.8%,108%,102%,87.4%,104%,100%,101%,103%
CSC[C@H](NC(=O)COc1cccc2cnccc12)C(=O)NC(Cc1ccccc1)C(O)C(=O)N1CSC[C@H]1C(=O)NC(C)(C)C (stereo partly drawn),96.3%,108%,-20.5% (active),103%,102%,96.3%,102%,98.3%,102%,–
Cc1cc2ccccc2c(O)c1C#N,92.2%,123%,78.3%,100%,109%,105%,104%,97.7%,94.4%,115%
O=C(O)CCCc1ccccc1,101%,109%,99.9%,105%,95.3%,99.3%,108%,108%,102%,111%
c1ccc2c(N3CCCCC3)ncnc2c1,99.6%,76.2%,140%,99.4%,93%,87.3%,91.8%,91.3%,92.8%,115%
OCCN1CCOCC1,96.3%,110%,90.4%,102%,108%,109%,103%,103%,105%,105%
N#CC1(Nc2ccc3c4c(cccc24)CC3)CCCCC1,106%,89.1%,78.6%,107%,99.8%,90.8%,91.6%,106%,97.6%,103%
COc1ncnc2c1cnn2C,98.9%,107%,113%,110%,106%,101%,101%,98.9%,98%,111%

Structure (SMILES),growth [1],growth [2],growth [3],growth [4],growth [5],growth [6],growth [7],growth [8],growth [9],growth [10]
COc1cccc(O)c1O,38.4%,104%,56.3%,65.1%,65.1%,79.5%,55.9%,45.5%,53.7%,74.1%
C#CC(C(C)C)N(CCO)CCCC (stereo not drawn),94.9%,117%,83.6%,107%,97.7%,94.7%,100%,107%,107%,101%
C[N+](C)(C)C(=O)c1ccccc1,101%,104%,94.8%,102%,107%,102%,105%,94%,99.9%,116%
CCCCC1(CC)COC(CCC)OC1 (stereo not drawn),91.7%,103%,99.1%,99.9%,94.7%,82%,103%,96.6%,97.3%,115%
COC(=O)/C=C/C(=O)NC(N)=O,96.3%,102%,76.2%,104%,96.8%,96.5%,104%,101%,97.1%,97.8%
COC(=O)Nc1nc2ccc(C(=O)c3ccc(F)cc3)cc2[nH]1,5.81% (active),7.47% (active),31%,33.5%,14.3%,2.25% (active),13.6%,36%,28.4%,54.2%
S=c1[nH]ccn1-c1ccccc1Cl,107%,104%,95.4%,102%,99.2%,95.2%,112%,107%,100%,101%
CC(=O)c1ccc(C(C)(C)C)cc1,101%,96.7%,97.7%,95.6%,99.6%,91.2%,101%,91.1%,98.5%,120%
CCCOC(=O)C(O)c1ccccc1 (stereo not drawn),97.5%,103%,96.7%,107%,115%,101%,104%,98.2%,104%,116%
COc1cc([C@@H]2c3cc4c(cc3[C@H](O)[C@H]3COC(=O)[C@H]23)OCO4)cc(OC)c1OC,10.4%,4.93% (active),30.6%,34.7%,16.5%,23.3%,-25% (active),40.5%,22%,58.8%
O=C1C=C(Nc2ccc([N+](=O)[O-])cc2)c2ccccc2C1=O,31.2%,99.4%,42.9%,52.8%,28.5%,23.9%,11.7%,17.7%,9.66% (active),50.3%
Cc1ccc(CCCC(=O)O)c(C)c1,99%,98.8%,79.2%,101%,94.1%,97.1%,102%,102%,99.3%,98.1%
Cc1cc(N2CCC(N3CCCC3)CC2)nc(/N=C(\N)Nc2ccc(Cl)c(Cl)c2)n1,-12.7% (active),-44.6% (active),-60.3% (active),90.7%,-71.8% (active),82.6%,-94% (active),-82.9% (active),-90.8% (active),-75% (active)
O=C(/C(=N/O)c1ccccc1)c1ccccc1,96.8%,117%,85.4%,100%,94.6%,94.9%,97.4%,88.3%,105%,105%
OCC1OC(OC2C(O)C(CO)OC2(CO)OC2OC(CO)C(O)C(O)C2O)C(O)C(O)C1O (stereo not drawn),107%,102%,86.1%,102%,109%,98.5%,109%,107%,93.1%,106%

# Reference: PubChem BioAssay (NCI)
